What all share (test): universal protein binding microarray (PBM); transcription factors of Arabidopsis thaliana; high values mean tight binding
Experiment [1] has as its target T1, GST-ANAC092(1-176) (Arabidopsis thaliana, UniProt Q9FKA0 1-176).
T1 sequence: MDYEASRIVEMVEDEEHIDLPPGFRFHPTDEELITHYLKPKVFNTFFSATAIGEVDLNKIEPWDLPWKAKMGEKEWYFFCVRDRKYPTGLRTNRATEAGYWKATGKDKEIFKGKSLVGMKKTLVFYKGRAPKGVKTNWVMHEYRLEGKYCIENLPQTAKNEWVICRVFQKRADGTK
The conditions noted are these: protein: recombinant; tags: GST; chain copies: 2; dsDNA, one strand shown. The gist of the method:
(§1)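 Each value is a normalised enrichment score (E-score) describing binding. The GST-tagged proteins, NAC-domain, full-length or DNA-binding-domain, were induced in cells (zinc-finger proteins with zinc acetate added) and purified on glutathione–Sepharose 4B. They were applied at 200 to 500 nM final, in duplicate, to double-stranded custom all-10-mer Agilent 4 × 180K arrays, and gapped and ungapped 8-mers were scored.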

Experiment [2] deals with GST-NTL6(1-168) (Arabidopsis thaliana, UniProt Q9SCK6 1-168). As to conditions: protein: recombinant; tags: GST; chain copies: 2; dsDNA, one strand shown. The gist of the method:
as §1

The target of experiment [3] is T2, GST-ANAC019 NAC domain (Arabidopsis thaliana, UniProt Q9C932 14-162).
T2 sequence: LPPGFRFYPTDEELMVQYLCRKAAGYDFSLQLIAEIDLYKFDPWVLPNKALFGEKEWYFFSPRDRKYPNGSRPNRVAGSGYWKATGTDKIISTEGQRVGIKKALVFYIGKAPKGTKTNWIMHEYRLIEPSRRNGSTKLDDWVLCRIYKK
As to conditions: protein: recombinant; tags: GST; chain copies: 2; dsDNA, one strand shown. The procedure, abridged:
as §1

For experiment [4], the target named is T3, GST-NST2(1-184) (Arabidopsis thaliana, UniProt Q9M274 1-184).
T3 sequence: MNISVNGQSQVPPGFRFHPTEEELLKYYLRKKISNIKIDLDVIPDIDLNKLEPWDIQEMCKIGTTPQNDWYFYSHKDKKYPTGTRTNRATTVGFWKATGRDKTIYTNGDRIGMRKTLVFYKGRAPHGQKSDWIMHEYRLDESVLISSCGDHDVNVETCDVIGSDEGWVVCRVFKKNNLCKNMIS
As to conditions: protein: recombinant; tags: GST; chain copies: 2; dsDNA, one strand shown. The gist of the method: as §1

The target of experiment [5] is T4, GST-NTL8 NAC domain (Arabidopsis thaliana, UniProt Q9XIN7 14-156).
T4 sequence: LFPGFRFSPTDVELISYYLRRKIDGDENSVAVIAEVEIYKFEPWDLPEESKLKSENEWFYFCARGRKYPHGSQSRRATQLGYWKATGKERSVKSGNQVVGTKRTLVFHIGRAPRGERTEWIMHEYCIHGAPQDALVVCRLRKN
As to conditions: protein: recombinant; tags: GST; chain copies: 2; dsDNA, one strand shown. The gist of the method:
as §1

The target of experiment [6] is T5, GST-SND1(1-203) (Arabidopsis thaliana, UniProt Q9LPI7 1-203).
T5 sequence: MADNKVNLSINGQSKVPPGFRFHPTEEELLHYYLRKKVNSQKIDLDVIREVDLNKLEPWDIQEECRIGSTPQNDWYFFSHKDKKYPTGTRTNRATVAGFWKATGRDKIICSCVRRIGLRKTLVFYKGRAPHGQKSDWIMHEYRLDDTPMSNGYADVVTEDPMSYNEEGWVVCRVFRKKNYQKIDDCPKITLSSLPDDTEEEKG
The conditions noted are these: protein: recombinant; tags: GST; chain copies: 2; dsDNA, one strand shown. The gist of the method: as §1

Experiment [7] concerns the target T6, GST-ANAC055(1-171) (Arabidopsis thaliana, UniProt Q9LDY8 1-171).
T6 sequence: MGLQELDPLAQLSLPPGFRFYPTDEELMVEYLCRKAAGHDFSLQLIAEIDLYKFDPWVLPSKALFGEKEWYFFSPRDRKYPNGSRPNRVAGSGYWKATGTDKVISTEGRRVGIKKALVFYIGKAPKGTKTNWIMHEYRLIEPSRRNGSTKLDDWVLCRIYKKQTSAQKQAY
The conditions noted are these: protein: recombinant; tags: GST; chain copies: 2; dsDNA, one strand shown. The gist of the method:
as §1

The target in experiment [8] is T7, GST-ANAC092(1-285) full length (Arabidopsis thaliana, UniProt Q9FKA0 1-285).
T7 sequence: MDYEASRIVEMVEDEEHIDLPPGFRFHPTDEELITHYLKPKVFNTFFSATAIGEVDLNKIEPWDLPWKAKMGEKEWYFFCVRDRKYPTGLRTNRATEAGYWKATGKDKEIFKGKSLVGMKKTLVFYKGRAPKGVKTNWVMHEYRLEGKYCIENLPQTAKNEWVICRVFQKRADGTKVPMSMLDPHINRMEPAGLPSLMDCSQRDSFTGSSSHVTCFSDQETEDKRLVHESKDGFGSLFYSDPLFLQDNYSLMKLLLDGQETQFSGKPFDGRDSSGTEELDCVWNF
As to conditions: protein: recombinant; tags: GST; chain copies: 2; dsDNA, one strand shown. The procedure, abridged: as §1

The target in experiment [9] is GST-WRKY1(266-371) (Arabidopsis thaliana, UniProt Q9SI37 266-371). The conditions noted are these: protein: recombinant; tags: GST; dsDNA, one strand shown. The procedure, abridged:
as §1

Experiment [10] has as its target T8, GST-ATAF1 NAC domain (Arabidopsis thaliana, UniProt Q39013 7-158).
T8 sequence: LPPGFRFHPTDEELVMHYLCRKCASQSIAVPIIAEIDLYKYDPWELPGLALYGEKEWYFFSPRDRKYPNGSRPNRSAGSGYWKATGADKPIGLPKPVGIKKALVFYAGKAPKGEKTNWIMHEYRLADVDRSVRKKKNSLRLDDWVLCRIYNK
As to conditions: protein: recombinant; tags: GST; chain copies: 2; dsDNA, one strand shown. The gist of the method: as §1

Experiment [11] concerns the target T9, GST-NAP(1-166) (Arabidopsis thaliana, UniProt O49255 1-166).
T9 sequence: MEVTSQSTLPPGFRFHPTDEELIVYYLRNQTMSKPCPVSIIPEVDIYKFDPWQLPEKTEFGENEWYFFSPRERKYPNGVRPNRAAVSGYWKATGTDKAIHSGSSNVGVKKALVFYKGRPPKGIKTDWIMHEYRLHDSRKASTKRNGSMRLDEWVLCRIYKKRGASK
The conditions noted are these: protein: recombinant; tags: GST; chain copies: 2; dsDNA, one strand shown. The procedure, abridged:
as §1

The results in this text go back to PMC4081100, “A DNA-binding-site landscape and regulatory network analysis for NAC transcription factors in Arabidopsis thaliana”.

Chain of GST-WRKY1(266-371) (Q9SI37 266-371): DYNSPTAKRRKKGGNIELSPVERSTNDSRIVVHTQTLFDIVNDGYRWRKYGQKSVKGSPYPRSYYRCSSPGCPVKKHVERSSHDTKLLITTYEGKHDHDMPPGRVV
Chain of GST-NTL6(1-168) (Q9SCK6 1-168): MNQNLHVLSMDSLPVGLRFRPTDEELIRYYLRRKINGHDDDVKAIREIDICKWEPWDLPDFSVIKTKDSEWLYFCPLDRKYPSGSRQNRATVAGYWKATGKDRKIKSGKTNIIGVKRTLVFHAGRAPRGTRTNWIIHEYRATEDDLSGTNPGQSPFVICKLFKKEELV

For AGGAAAGG, the binding signal is 0.0968 E-score in experiment [1]; 0.0725 E-score in [2]; 0.0699 E-score in [3]; 0.064 E-score in experiment [4]; 0.44 E-score in [5]; 0.136 E-score in experiment [6].
Regarding GTCAAAGA, the binding signal in experiment [7] worked out at 0.078 E-score; in [8] it was 0.0725 E-score; in [4], 0.053 E-score; in experiment [6], 0.167 E-score; in [9] it was 0.469 E-score.
TCAGTCAA: the binding signal in experiment [10] stood at 0.0626 E-score; in [5], 0.0655 E-score; in experiment [6], 0.0688 E-score; in experiment [9], 0.473 E-score.
Turning to CTTAGTCA, the binding signal in experiment [2] was determined as 0.243 E-score; in experiment [10] it was 0.101 E-score; in experiment [5], 0.091 E-score; in experiment [6] it was 0.118 E-score; in experiment [9], 0.424 E-score.
In the case of GAGTTGAC, the binding signal amounted to 0.0811 E-score in experiment [3], 0.102 E-score in experiment [4], 0.0621 E-score in [6] and 0.476 E-score in [9].
Take ACTGACCT: the binding signal in [5] was determined as 0.109 E-score; in experiment [6] it was 0.0503 E-score; in experiment [9] it was 0.407 E-score.
As for ACGTTGAC, the binding signal in experiment [8] came to 0.144 E-score; in [11], 0.0955 E-score; in [6] it was 0.127 E-score; in experiment [9], 0.489 E-score.
Regarding TAAAGTCA, the binding signal in experiment [10] was 0.0969 E-score; in [8], 0.0547 E-score; in [6] it was 0.0751 E-score; in experiment [9] it was 0.465 E-score.
On to AATTGACT, for which the binding signal was 0.0713 E-score in experiment [2]; 0.0891 E-score in [7]; 0.141 E-score in experiment [10]; 0.0602 E-score in [8]; 0.125 E-score in [4]; 0.0673 E-score in experiment [6]. For the same sequence, the binding signal in experiment [9] stood at 0.46 E-score.
On to CGTCAAAG, for which the binding signal in experiment [1] came to 0.0844 E-score; in experiment [3], 0.0986 E-score; in experiment [8], 0.149 E-score; in [4] it was 0.102 E-score; in experiment [6] it was 0.199 E-score; in [9] it was 0.427 E-score.
For the sequence GGGGTCAA, the binding signal came to 0.133 E-score in experiment [3]; 0.101 E-score in experiment [8]; 0.154 E-score in [5]; 0.0652 E-score in experiment [6]; 0.481 E-score in [9].
Regarding AAGTCAAG, the binding signal in [2] was 0.113 E-score; in [10], 0.0757 E-score; in [8], 0.14 E-score; in [4], 0.0657 E-score; in [6] it was 0.0903 E-score; in experiment [9], 0.479 E-score.
As for GGGGGAAA, the binding signal in [1] was determined as 0.117 E-score; in [2], 0.314 E-score; in experiment [3], 0.12 E-score; in experiment [8], 0.139 E-score; in [5], 0.472 E-score; in [6], 0.147 E-score.
Consider AGTCAGAA, for which the binding signal in experiment [8] turned out to be 0.0656 E-score; in experiment [11], 0.0823 E-score; in experiment [4], 0.119 E-score; in [6], 0.101 E-score; in [9], 0.416 E-score.
With CTTAAGGA, the binding signal in experiment [2] is 0.401 E-score; in experiment [4], 0.0872 E-score; in [5], 0.179 E-score; in experiment [6] it was 0.265 E-score; in [9] it was 0.07 E-score.
Turning to TAGGGAAA, the binding signal worked out at 0.106 E-score in [1]; 0.177 E-score in experiment [2]; 0.0861 E-score in experiment [3]; 0.088 E-score in [10]; 0.115 E-score in experiment [8]; 0.438 E-score in experiment [5]. In addition, the binding signal in experiment [6] turned out to be 0.0953 E-score.
In the case of GTCAGTCA, the binding signal in [8] amounted to 0.1 E-score; in experiment [6], 0.0958 E-score; in [9], 0.426 E-score.
In the case of AAGTCAAT, the binding signal worked out at 0.118 E-score in experiment [2]; 0.126 E-score in [10]; 0.119 E-score in experiment [8]; 0.0507 E-score in experiment [6]; 0.481 E-score in experiment [9].
Turning to CTTGACCC, the binding signal amounted to 0.0908 E-score in experiment [5], 0.0887 E-score in [6] and 0.477 E-score in experiment [9].
